Compound activity deposited in PubChem BioAssay by National Center for Advancing Translational Sciences (NCATS).
BAZ2B inh = blocks human BAZ2B. AID 504333. Potency, µM (series often up to 114 µM), without a hit: top-dose activity change, negative = inhibition, hits mostly inhibitors. Q9UIF8. hit rate 4.4% among 360,000. AlphaScreen BAZ2B-H3K14Ac peptide displacement; also: % is scaled to controls: 0 for no effect and ±100 for the full control effect; nearly all actives have a fitted effect of over 60% in size
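Complex of BAZ2B and biotin-H3K14Ac (50 nM apiece) forms over 30 min at RT, then faces library compounds up to 110 uM for another 30 min; AlphaScreen beads added, 20 min dark incubation, luminescence read.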
G9a block = G9a (human) methyltransferase inhibition. Q96KQ7. Potency, µM (top dose mostly 102 µM), without a hit: at the top dose activity, negative = inhibition, actives largely listed as inhibitors. hit rate 8.8% among 350,000. G9a H3K9 monomethylation, AlphaScreen, 2 h. AID 504332; also: % is scaled to controls: 0 for no effect and ±100 for the full control effect; nearly all actives have a fitted effect of over 75% in size
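Signal arises when biotinylated H3K9 peptide, once monomethylated, bridges streptavidin donor and antibody-captured acceptor beads. Enzyme at 20 nM was preincubated 15 min with test compounds; peptide 500 nM and SAM 20 uM then reacted for 2 h.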
GLS inh = inhibitors of human glutaminase (GLS); O94925; GLS enzymatic activity, qHTS titration; Potency, µM (doses to about 45.5 µM), for inactives: top-dose activity change, negative = inhibition, most hits filed as inhibitors; hit rate 0.21% among 410,000; AID 624170; also: % is scaled to controls: 0 for no effect and ±100 for the full control effect
Target sequence (O94925 whole entry, looked up): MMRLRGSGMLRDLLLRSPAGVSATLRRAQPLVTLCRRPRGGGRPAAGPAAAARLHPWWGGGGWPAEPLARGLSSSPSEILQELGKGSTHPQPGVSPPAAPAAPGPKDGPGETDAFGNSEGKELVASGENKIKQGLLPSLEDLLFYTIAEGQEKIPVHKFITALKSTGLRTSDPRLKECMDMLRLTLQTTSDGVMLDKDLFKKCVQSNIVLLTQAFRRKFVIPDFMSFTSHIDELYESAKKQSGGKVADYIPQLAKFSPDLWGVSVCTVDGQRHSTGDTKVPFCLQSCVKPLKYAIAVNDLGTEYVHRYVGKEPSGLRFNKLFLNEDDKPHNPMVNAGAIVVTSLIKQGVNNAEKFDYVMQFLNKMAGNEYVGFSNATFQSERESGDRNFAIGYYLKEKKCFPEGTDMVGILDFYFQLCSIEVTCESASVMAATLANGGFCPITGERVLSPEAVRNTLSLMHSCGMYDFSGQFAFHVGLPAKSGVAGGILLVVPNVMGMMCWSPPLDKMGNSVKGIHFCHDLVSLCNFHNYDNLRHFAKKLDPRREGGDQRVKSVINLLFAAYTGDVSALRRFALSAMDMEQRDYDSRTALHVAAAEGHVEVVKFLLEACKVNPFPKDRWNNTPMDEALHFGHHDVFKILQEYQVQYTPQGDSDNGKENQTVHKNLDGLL
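Coupled fluorescence readout: glutamate oxidase/HRP/Amplex Red detect glutamate formed by hKGA from L-glutamine (1 mM solution added). Buffer 45 mM KH2PO4 pH 8.2, 0.02% Tween-20; reads at t0 and 30 min RT.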
HP1b binding inh = HP1-beta chromodomain-methylated histone interaction inhibition. P83916. AlphaScreen HP1-beta / biotin-H3K9me3 peptide binding. Potency, µM (titrated, usually from 114 µM), for inactives: at the top dose activity change, negative = inhibition, most hits filed as inhibitors. hit rate 0.56% among 390,000. AID 540317; also: nearly all actives have a fitted effect of over 70% in size
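AlphaScreen: HP1-beta (50 nM) preformed 30 min with biotin-H3(1-18)K9me3 peptide (50 nM) in PBS pH 7.4, 0.01% Tween-20. Compound added for 30 min at RT, then streptavidin donor/nickel chelate acceptor beads (10 ug/mL) for 30 min.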
JMJD2A Tudor inh = blocks the human JMJD2A Tudor domain. O75164. Potency, µM (titrated, usually from 114 µM), inactives show at the top dose activity change, negative = inhibition, most hits filed as inhibitors. hit rate 4.4% among 390,000. AID 504339. AlphaScreen JMJD2A-Tudor / H3K4me3 peptide binding; also: % is scaled to controls: 0 for no effect and ±100 for the full control effect; nearly all actives have a fitted effect of over 50% in size
* = called active by the depositor; ? = inconclusive; · = no result given; [ ] = remark or other dose. Most compounds without a hit are left out; they make up all but 10% or so of the library. Calls follow the shape of the dose curve; as a rule, active = well fitted curve in the direction sought with a large enough effect; inconclusive = small, poorly fitted or top-dose-only effect, or another doubt; inactive = no such curve, though single readings can be large; an effect the other way counts as inactive or inconclusive. Potency is read from the fitted curve at half-maximal effect.

SMILES	BAZ2B inh	G9a block	GLS inh	HP1b binding inh	JMJD2A Tudor inh
CN(c1ncnc2onc(-c3cccc(Cl)c3)c12)C1CCCCC1	27%	23%[59 µM]	2%	74%	29%
CN(C)CCn1c(=O)n(Cc2ccco2)c(=O)c2c3c(sc21)CCCCC3	?	?	2%	9%	?
CCOC(=O)N1CCC(N2Cc3cccc(C(=O)Nc4cc(F)ccc4F)c3C2=O)CC1	10%	-19%	2%	36%	-8%
Cc1ccc(C)c(-n2c(-c3cccnc3)n[nH]c2=S)c1	?	32µM*	15%	8%	22µM*
Cc1ccc(NC(=O)Cn2nnc(-c3nc(-c4ccc(Cl)cc4)no3)c2N)cc1C	-10%	?	3%	28%	9%
COc1ccc(CCNc2nc(-c3ccccn3)cs2)cc1OC	22µM*	?	1%	8%[57 µM]	?
O=C(NC(Nc1nc2ccc([N+](=O)[O-])cc2s1)(C(F)(F)F)C(F)(F)F)c1ccccc1Cl	-38%	79µM*	-4%	3%	?
CCCCS(=O)(=O)Nc1ccc(C)cn1	-2%	7.1µM*	-15%	?	-18%
CC(C)CN(C(=O)COC(=O)c1cccc2ccccc12)c1c(N)n(Cc2ccccc2)c(=O)[nH]c1=O	4%	-29%[59 µM]	-5%	29%	-6%
CCc1ccccc1NC(=O)c1nnn(-c2ccc(F)cc2)c1C	50%	11%[59 µM]	-6%	76%	20%
COc1ccc(C(=O)NC(=S)Nc2ccc(S(=O)(=O)Nc3cc(OC)ncn3)cc2)cc1	?	?	44%	-2%	-16%
CCc1nn(CC(=O)N2CCCCC2)c(=O)c2cc3sccc3n12	0%	7%[59 µM]	4%	22%	-5%
O=C(CSC1=NS(=O)(=O)c2cc(Cl)ccc2N1)c1ccc(Cl)cc1	-9%	56µM*	2%	44%	-11%
N=C(N)SCCc1cnc[nH]1	-32%	7.5µM*	4%	14%	-21%
O=C(CSc1ccccn1)N1CCN(c2ccccc2)CC1	8%	?	26%	3%	-16%
CC(C)c1cccc(C(C)C)c1NC(=O)CCl	1%	0%	-15%	33%	-9%
COc1ccc(-n2c(=O)c3sc4ccccc4c3n(CC(=O)Nc3ccccc3F)c2=O)cc1	-5%	1%[59 µM]	13%	27%	-12%
COc1ccc(NCc2ccc3c(c2)OCO3)cc1Cl	40µM*	?	-6%	?	45µM*
Cn1c(N)c(C(=O)NCc2ccccc2)sc1=S	?	?	-10%	?	89µM*
Oc1ccc(-c2nc3ncccn3c2Nc2ccc3c(c2)OCO3)cc1	50µM*	?	20%	-24%	?
C#CCOCCOCCOCCNc1nc(N2CCN(C(=O)CCCCCCCCCCNC(=O)[C@H](CCCCN)n3cc(C)nn3)CC2)nc(N2CCN(C(=O)CCCCCCCCCCNC(=O)[C@@H]([C@H](C)CC)n3cc(CCCCCN)nn3)CC2)n1	56µM*	7%[2.33 µM]	·	·	·
Cc1cc(C(=O)CN2C(=O)NC(Cc3c[nH]c4ccccc34)C2=O)c(C)n1C (stereo not given)	50µM*	50µM*	28%	0%	?
CCN1C(=O)[C@@H]2Cc3c([nH]c4ccccc34)C(c3ccc(OC)cc3)N2C1=S (stereo not given in full)	-30%	35µM*	8%	1%	?
CC(C)NC1=C(Cl)C(=O)c2ccccc2C1=O	25µM*	20µM*	-3%	16µM*	40µM*
Cc1cc2c(c(=O)n1Cc1cccnc1)C(c1ccccc1)C(C#N)=C(N)O2 (stereo not given)	10%	-4%[2.33 µM]	-2%	35%	5%
SMILES	BAZ2B inh	G9a block	GLS inh	HP1b binding inh	JMJD2A Tudor inh
NC(=O)CSc1ncc(-c2ccc([N+](=O)[O-])cc2)[nH]1	-3%	?	0%	24%	-13%
O=C(N/N=C/c1cccc([N+](=O)[O-])c1)c1ccc(CN2CCOCC2)cc1	-2%	-7%[59 µM]	4%	45%	-25%
O=C1C(=O)N(Cc2cccnc2)C(c2cccc([N+](=O)[O-])c2)/C1=C(\O)c1ccc2c(c1)OCCO2 (stereo not given)	-23%	?	4%	43%	56µM*
CCCCN(C)CCCNC(=O)Cn1ncc2c3ccccc3n(Cc3cc(C)ccc3C)c2c1=O	?	-12%[59 µM]	-7%	17%	-29%
C=CCNC(=O)C1CC(=O)N(c2ccc(OCC(=O)Nc3ccc(Cl)cc3)cc2)C1 (stereo not given)	3%	11%	-8%	9%	71µM*
O=[N+]([O-])c1cc(C2Nc3cccc4cccc(c34)N2)ccc1Cl	?	?	3%	-3%	-16%
Cc1cc(Cl)ccc1OCC(=O)Nc1ccccc1C(=O)N1CCOCC1	0%	·	-3%	19%	-15%
COc1cccc(NC(=O)N2CCC(n3c(C)nc4cccnc43)CC2)c1	-7%	22%[59 µM]	5%	12%	-1%
COCCNc1ccc(S(=O)(=O)N2CCCC2)cc1[N+](=O)[O-]	-6%	-8%	-1%	-25%	-18%
CCOc1ccccc1CNC(=O)c1ccc(NC(=O)C2=C(C)OCCS2)cc1	?	32µM*	-10%	29%	-34%
COc1ccc(NC(=O)COC(=O)CNS(=O)(=O)/C=C/c2ccccc2)cc1OC	-4%	17%[12.7 µM]	-3%	30%	-12%
Cc1ccc(S(=O)(=O)Nc2ccccc2F)cc1C(=O)NCc1ccco1	-3%	-5%[59 µM]	0%	21%	-26%
COc1ccc(C(O)(CCN2CCCCC2)C2CCCCC2)cc1 (stereo not given)	-1%	50µM*	-1%	28%	-13%
CCn1cnc2cc(NCc3ccc(Cl)cc3)ccc21	?	50µM*	?	-22%	?
COc1ccc(C(=O)Nc2nnc(SCc3cc(=O)n4cc(Cl)ccc4n3)s2)cc1	2%	-2%[59 µM]	6%	20%[57 µM]	-21%
CCOc1ccc(NC(=O)C2Cc3ccccc3N2C(=O)c2ccccc2)cc1 (stereo not given)	-3%	?	1%	57%	-3%
O=C(O)c1ccc(-n2cccc2/C=N\NC(=O)c2cc3cc(Br)ccc3o2)cc1	7.9µM*	14µM*	14%	45µM*	22µM*
CCN(Cc1ccccc1)c1ccc(Br)cn1	·	·	·	·	88%
Clc1cccc(CN2CCN(c3ncccn3)CC2)c1Cl	?	·	-4%	?	20µM*
COc1ccccc1Cn1c(=S)[nH]c2cc(C(=O)NCC(OC)OC)ccc2c1=O	2%	-13%	10µM*	49%	7%
FC(F)(F)c1cccc(N2CCN(c3ncnc4c3nc3n4CCCC3)CC2)c1	-9%	7%[59 µM]	-9%	24%	-6%
COc1ccc(OC)c(C(c2nnnn2C2CCCC2)N2CCN(c3ccccc3)CC2)c1 (stereo not given)	50µM*	32µM*	-2%	-24%	56µM*
